# The list is not random: actives were taken first. Their share in the collection is about 19%.
# DT40 TDP1 no CPT: qHTS for Inhibitors of human tyrosyl-DNA phosphodiesterase 1 (TDP1): qHTS in cells in absence of CPT | DT40 Tdp1-/- hTDP1 cells, no CPT, ATP luminescence, 48 h | Potency, µM (doses to about 46.2 µM), for the others: at the highest dose activity change, negative = growth inhibition, hits mostly inhibitors | 420,000 tested, 15% active; also: potency is read from the fitted curve at half-maximal effect; nearly all actives have a fitted effect of over 55% in size
#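 Compound effects on proliferation are scored in DT40 Tdp1-/-;hTDP1 cells in the absence of CPT. ATP levels (CellTiter-Glo luminescence) are recorded after a ≥48 hr, 37 °C incubation.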
# IL-1B inflam inh: inhibitors of inflammasome signaling (IL-1 beta secretion); 360,000 tested, 4.7% active; THP-1 LPS/ATP IL-1B secretion, AlphaLISA, 16 h; active compounds read low; activity change, % at 57.5 µM; AID 743279; in the data active = activity change below about -50%; inconclusive = mostly about -30% to -49%
#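 Secreted IL-1B measured by AlphaLISA bead assay after 16 h compound exposure of THP-1 cells; compounds (final up to 57.5 uM) added 1 h before LPS (250 ng/mL) and ATP (1.25 mM) stimulation; lower signal means less secretion.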
# HT1080 IDH1KD tx: toxicity to HT-1080 IDH1 knockdown cells (counter line). HT-1080 IDH1 knockdown viability, ATP luminescence, 48 h. Potency, µM (series often up to 46.1 µM), without a hit: top-dose activity, negative = toxicity, hits mostly cytotoxic. 360,000 tested, 2% active. AID 686971;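 also: potency is read from the fitted curve at half-maximal effect; 0% = DMSO wells and -100% = cell-free medium wells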
#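 In this qHTS, HT-1080 cells depleted of IDH1 are exposed for 48 h at 37 °C to compound titrations. Toxicity is scored from CellTiter-Glo luminescence, with DMSO as full viability and medium alone as none.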
# HT1080-NT tox: kills 2HG-producing HT-1080-NT fibrosarcoma cells. HT-1080-NT fibrosarcoma viability, CellTiter-Glo ATP luminescence, 48 h. Potency, µM (series often up to 46.1 µM), for inactives: at the top dose activity, negative = less viability, hits mostly cytotoxic. 360,000 tested, 1.6% active. AID 686970;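 also: NT is the 2HG producing partner of a matched IDH1 knockdown line; potency is read from the fitted curve at half-maximal effect; 0% = DMSO-treated cells and -100% = media-only wells without cells; nearly all actives have a fitted effect of over 55% in size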
#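 Compounds were tested in concentration-response format on HT-1080-NT cells for 48 hours at 37 degrees C. Cell viability came from CellTiter-Glo luminescence; curves were classified by r2, response magnitude and activity.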
# DT40 TDP1 CPT: growth inhibition of DT40 Tdp1-/-;hTDP1 cells with camptothecin (screen for TDP1 inhibitors). chicken DT40 Tdp1-/-;hTDP1 cells + 20 nM CPT, ATP luminescence, 48 h. Potency, µM (highest dose often 46.2 µM), without a hit: top-dose activity change, negative = growth inhibition, hits mostly inhibitors. 420,000 tested, 12% active; also: potency is read from the fitted curve at half-maximal effect; nearly all actives have a fitted effect of over 55% in size
#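 Chicken DT40 Tdp1-/- cells stably complemented with human TDP1 were seeded at 400 cells/well in medium containing 20 nM camptothecin, exposed to pin-transferred compounds, and grown at 37 °C for at least 48 hr. Viability was read as ATP luminescence.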
# The depositor's hits bear a star; ? = inconclusive; · = no result shown; [ ] = dose if it differs, or a comment. Unless noted, calls follow the shape of the dose curve; as a rule, active = well fitted curve in the direction sought with a large enough effect; inconclusive = small, poorly fitted or top-dose-only effect, or another doubt; inactive = no such curve, though single readings can be large; an effect the other way counts as inactive or inconclusive. Unless noted, % is scaled to controls: 0 for no effect and ±100 for the full control effect.
SMILES,DT40 TDP1 no CPT,IL-1B inflam inh,HT1080 IDH1KD tx,HT1080-NT tox,DT40 TDP1 CPT
CCCCn1nnnc1C(CCSC)N1CCC2(CC1)C(=O)NCN2c1ccccc1 (centres undefined),?,-21,3%,0%,23µM*
CCN(CC)c1ccc(N=Cc2c(O)n(-c3ccc(Cl)cc3)c(=O)[nH]c2=O)cc1,?,46,1%,11%,21µM*
CCOC(=O)c1cc2c(cn1)[C@H](CCO)NC2,-2%,29,19%,13%,8%
CC(=O)c1cn(Cc2ccc(C#N)cc2)c2ccccc12,-12%,30,-3%,0%,-10%
S=C(NCCc1ccccc1)N1Cc2ccccc2-n2nncc2C1,21µM*,52,-11%,-17%,?
Clc1ccc(C2CC3CCC2N3)cn1 (centres undefined),-2%,·,·,·,-10%
Cc1ccccc1-n1c(O)c(C=Nc2ccc(N(C)C)cc2)c(=O)[nH]c1=O,18µM*,-3,-1%,0%,23µM*
O=C(Nc1cccc2ccccc12)N1Cc2ccccc2-n2nncc2C1,?,25,5%,1%,-27%
Cc1ccc(OP2(=O)Nc3cc(C)c(C)cc3S2)cc1 (centres undefined),?,-69*,?,?,?
O=C(c1cccc(Cl)c1)C1CCCN(Cc2cccc3cnccc23)C1 (centres undefined),21µM*,-16,?,9.2µM*,?
CCCCOCCCn1c(N)c(C(=O)OC(C)COC)c2nc3ccccc3nc21 (centres undefined),?,?,-21%,-25%,?
CCOc1ccc(S(=O)(=O)N(CC(=O)NCc2ccccc2OC)c2ccccc2)cc1,16µM*,·,·,·,15µM*
O=C(c1ccccc1F)c1cn(CC(=O)N2CCCC2)c2ccccc12,16µM*,6,0%,-5%,?
CNC(=O)Oc1ccc2c(c1)C(=O)c1ccccc1CO2,?,-28,7%,9%,-30%
CCOC(=O)c1cnc2c(ccc3ccccc32)c1Nc1ccc(N(C)C)cc1,?,·,·,·,15µM*
COc1cccc(-n2c(=S)[nH]c3ccccc3c2=O)c1,?,4,-2%,-6%,-1%
CCOc1cc2[nH]c(=S)n(CCCC(=O)N3CCC4(CC3)OCCO4)c(=O)c2cc1OCC,-34%,6,-3%,14%,-3%
CC(=O)c1cccc(NC(=O)c2cccn(Cc3cccc(C)c3)c2=O)c1,21µM*,·,·,·,23µM*
CCC1(CCC(C)C)C(=O)NC(=O)N(c2ccccc2)C1=O (centres undefined),?,11,16%,13%,-26%
C=CC[C@@H](CC(=O)N[C@@H](CO)Cc1ccccc1)C(=O)NCCOC(=O)[C@@H](CC=C)Cc1ccc(F)cc1,-3%,4,5%,-2%,8%
O=C(NN=Cc1ccc(O)c(O)c1)c1ccccc1,23µM*,0,-3%,11%,23µM*
C#C[C@]1(O)C=C[C@H]2[C@@H]3CCC4=CC(=O)CC[C@@H]4[C@H]3CC[C@@]21CC,15µM*,·,·,·,15µM*
Cc1cccc(/C(N)=N/OC(=O)N2CCOCC2)c1,18µM*,-18,11µM*,?,16µM*
CCCCCC[C@H]1C(=O)O[C@H](C)[C@H](NC(=O)c2cccc(NC=O)c2O)C(=O)O[C@@H](C)[C@@H]1OC(=O)CC(C)C,0.019µM*,·,·,·,0.017µM*
CCNCC1(c2ccc(OC)c(OC)c2)CCCC1,-4%,-10,-7%,-2%,-7%
SMILES,DT40 TDP1 no CPT,IL-1B inflam inh,HT1080 IDH1KD tx,HT1080-NT tox,DT40 TDP1 CPT
COC(=O)C1=C(c2cccc(OCc3ccccc3)c2)C[C@@H]2CC[C@H]1N2C(=O)NC1CCN(Cc2ccccc2)CC1,6.5µM*,-63*,?,23µM*,6.5µM*
COC(=O)C1=C(c2ccc(OCc3ccccc3)cc2)C[C@@H]2CC[C@H]1N2C(=O)NCc1ccc(OC)c(OC)c1,23µM*,12,-9%,-29%,18µM*
CC(C)(C)c1ccc(C(=O)NNC(=O)Cc2cccc3ccccc23)cc1,?,-12,?,-22%,?
CC1(C)C2([N+](=O)[O-])CNCC1([N+](=O)[O-])CNC2,-5%,-2,8%,7%,-2%
S=P(Nn1cnnc1)(c1ccc(Br)cc1)c1ccc(Br)cc1,-21%,?,-27%,-5%,-1%
CN1CCN(c2ccccc2NC(=O)c2ccc(-c3ccc(Cl)c(Cl)c3)o2)CC1,?,-78*,-2%,-4%,18µM*
NC(=O)C1(N2CCCCC2)CCN(CC(=O)Nc2ccc(Oc3ccccc3)cc2)CC1,?,-27,?,-26%,?
O=C(N/N=C/c1c(O)n(C2CCCCC2)c(=S)[nH]c1=O)c1ccccc1,?,22,-28%,?,?
CC(=O)c1cccc(NC(=O)c2cc3c(s2)-c2c(C)cccc2OC3)c1,16µM*,·,·,·,?
CC1CN1P(=O)(Oc1ccc2ccccc2c1)N1CC1C (centres undefined),?,6,8%,8%,?
O=c1[nH]c2ccccc2n1C1CCN(Cc2ccc(-c3[nH]c4cc5ncnc5cc4nc3-c3ccccc3)cc2)CC1,2.9µM*,0,?,?,2.3µM*
CCOP(=O)(OCC)c1cc(CC)ccc1O,-2%,-4,3%,?,2%
CCc1c(C(=O)NN2C(=O)C3C4CCC(O4)C3C2=O)csc1C (centres undefined),-23%,-1,14%,1%,-3%
CN1C(=O)CCS(=O)(=O)[C@H]1c1ccc(Cl)cc1,2%,·,·,·,-7%
COC(=O)C1=C(c2ccc(Cl)c(C(F)(F)F)c2)C[C@@H]2CC[C@H]1N2C(=O)N1CCOCC1,4.6µM*,-1,-6%,0%,6.5µM*
O=C(Nc1ccccc1)N(Cc1ccc2c(c1)OCO2)C1CCN(Cc2ccccc2)CC1,15µM*,·,·,·,?
CN[C@@H](Cc1c[nH]c2ccccc12)C(=O)O,-5%,·,·,·,-4%
O=c1[nH]c2ccccc2n1C1CCN(C(CCc2ccccc2)c2nnnn2C2CCCC2)CC1 (centres undefined),16µM*,-55*,?,?,18µM*
CCOc1ccccc1CNCCc1ccc2c(c1)OCO2,?,-60*,-13%,-11%,?
CCCCC[C@@H]1CCCCC[C@@H](O)C[C@H](O)[C@H](O)/C=C/C(=O)O1,?,13,8%,1%,?

# Screens from PubChem.
